Inconclusive results are not listed. Entries that show only a call come without a potency. Unmarked numbers belong to inactive results. The source made the active and inactive calls. The call rests on the fitted dose curve; in most records, active means well fitted cell-killing curve with a large enough effect in the repeat runs; inconclusive means weak or mixed curves; inactive means flat fitted curve, though single readings scatter.
Test: qHTS RealTime-Glo MT Cell Viability Assay in HepG2 cells - 24 hour (AID 1224867); further: nearly all actives have a fitted effect of over 50% in size
Settings: RealTime-Glo luminescence; series mostly up to 76.8 µM
Summary of the method: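 Real-time, nonlytic viability: 600 HepG2 cells/well mixed with NanoLuc enzyme plus prosubstrate; 5 h settle, compound (DMSO) added by pintool; luminescence monitored over 40 h at 37 C.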
Potency means the concentration at half of the fitted maximal effect.

Compound	Potency	activity change, negative = cytotoxicity
O=C(NCC1CN(c2ccc(N3CCOCC3=O)cc2)C(=O)O1)c1ccc(Cl)s1 (stereo not given)	inactive	–
CC(COCCO)OCCO (stereo not given)	inactive	–
CCC(C)(C)CC	inactive	–
CCN(CC)CCNc1ccc(CNC=O)c2sc3ccc(OC)cc3c(=O)c12	21.9 µM (active)	–
CC[N+](C)(CC)CCOC(=O)C(O)(c1ccccc1)C1CCCCC1 (stereo not given)	inactive	–
CN1CCC(N(Cc2cccs2)c2ccccc2)CC1	inactive	–
C=C(C)C(=O)OCC	inactive	–
C[N+]1(CC2COC(c3ccccc3)(C3CCCCC3)O2)CCCCC1 (stereo not given)	inactive	–
NCCCN1CCOCC1	inactive	–
CC(=O)[O][Al]	inactive	–
NC(=O)C(c1ccccc1)(c1ccccc1)[C@@H]1CCN(CCc2ccc3c(c2)CCO3)C1	inactive	–
CC(=O)[O][Al][O]C(C)=O	inactive	–
CCCCOC(=O)CCCCCCCC(=O)OCCCC	inactive	–
CCCCC(CC)COC(=O)CCCCCCCCC(=O)OCC(CC)CCCC (stereo not given)	inactive	–
CN(C)CCOC(c1ccccc1)c1ccc(Br)cc1 (stereo not given)	inactive	–
O=C(OCCCCCCOC(=O)c1ccccc1)c1ccccc1	inactive	–
C[Si](C)(CCCN)O[Si](C)(C)CCCN	inactive	–
CCC(C)O (stereo not given)	inactive	–

Compound	Potency	activity change, negative = cytotoxicity
Nc1cccc([N+](=O)[O-])c1	inactive	–
NS(=O)(=O)c1ccc(N2CCCCS2(=O)=O)cc1	inactive	–
Cc1ncc(CO)c(C=O)c1O	inactive	–
OC[C@H]1O[C@@H](OCCc2ccc(O)cc2)[C@H](O)[C@@H](O)[C@@H]1O	inactive	–
Nc1ccc([N+](=O)[O-])c(C(F)(F)F)c1	inactive	–
O=C(O)c1nc(Cl)c(Cl)c(Cl)c1Cl	inactive	–
CC(C)OC(=O)C(C)N(C(=O)c1ccccc1)c1ccc(F)c(Cl)c1 (stereo not given)	inactive	–
C[C@@H](c1ncncc1F)C(O)(Cn1cncn1)c1ccc(F)cc1F (stereo not given in full)	inactive	–
OC(C#CCN1CCCC1)(c1ccccc1)c1ccccc1	inactive	–
CCC(Cl)CCC(Cl)C(Cl)CC(Cl)C(Cl)C(Cl)CCl (stereo not given)	inactive	–
O=[N+]([O-])c1ccc(NCCO)c(OCCO)c1	inactive	–
CC(C)(O)c1ccc(CNC(=O)c2cccnc2Oc2ccc(F)cc2)cc1	inactive	–
CC(CSC(=O)c1ccccc1)C(=O)N1C[C@@H](Sc2ccccc2)C[C@H]1C(=O)O (stereo not given in full)	–	3.68% [at 15.8 µM]
CCCCC/C=C\C/C=C\CCCCCCCC(=O)NC(C)c1ccccc1 (stereo not given)	inactive	–
CN1Cc2cc(C(=O)N3CCC(C4CCNCC4)CC3)ccc2NC(CC(=O)O)C1=O (stereo not given)	inactive	–
COc1cc2nc(N(C)CCCNC(=O)C3CCCO3)nc(N)c2cc1OC (stereo not given)	inactive	–
COC(C)(C)CCO	inactive	–
